# This is a sample that favours compounds with a hit; in the whole collection about 2.6% have one here.
# ABCB6 inh MLPCN: human ABCB6 transporter inhibition; Q9NP58; K562-ABCB6 porphyrin accumulation, flow cytometry, 1 h; stronger effect = lower value; fluorescence ratio to DMSO, % at 10 µM; 360,000 compounds, 0.19% hits;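 active = fluorescence ratio to DMSO below 75%, the collection mean minus 3 SD; inconclusive = too few cells collected in the well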;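 also: signal is porphyrin accumulated inside mitochondria; 100% equals median channel fluorescence of DMSO control wells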
# Target sequence (Q9NP58 whole entry, looked up): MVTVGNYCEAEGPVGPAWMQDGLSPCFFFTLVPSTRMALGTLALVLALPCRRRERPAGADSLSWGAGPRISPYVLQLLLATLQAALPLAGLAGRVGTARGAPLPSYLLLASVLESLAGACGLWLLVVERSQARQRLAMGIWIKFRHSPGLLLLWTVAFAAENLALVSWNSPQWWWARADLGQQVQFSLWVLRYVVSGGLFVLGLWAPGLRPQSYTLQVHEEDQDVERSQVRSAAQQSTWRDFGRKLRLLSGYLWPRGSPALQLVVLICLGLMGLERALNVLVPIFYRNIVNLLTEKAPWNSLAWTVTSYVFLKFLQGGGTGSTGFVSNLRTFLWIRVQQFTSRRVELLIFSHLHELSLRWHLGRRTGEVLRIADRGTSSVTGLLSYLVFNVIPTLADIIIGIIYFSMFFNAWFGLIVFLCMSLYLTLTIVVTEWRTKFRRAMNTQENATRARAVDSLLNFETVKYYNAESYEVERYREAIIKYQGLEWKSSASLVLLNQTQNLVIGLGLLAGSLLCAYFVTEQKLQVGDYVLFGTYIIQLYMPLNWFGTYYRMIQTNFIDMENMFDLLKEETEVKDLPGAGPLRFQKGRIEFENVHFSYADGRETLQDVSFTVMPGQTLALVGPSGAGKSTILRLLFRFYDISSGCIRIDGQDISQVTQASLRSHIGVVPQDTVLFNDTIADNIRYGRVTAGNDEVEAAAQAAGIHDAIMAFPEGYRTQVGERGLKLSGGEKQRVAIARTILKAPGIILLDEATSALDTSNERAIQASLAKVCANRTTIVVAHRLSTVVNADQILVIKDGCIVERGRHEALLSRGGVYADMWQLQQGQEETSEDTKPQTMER
# PABP polyA inh: PABP-poly(A) binding inhibition. P11940. PABP-poly(A) RNA binding, fluorescence polarization. calls only at 35 µM. 290,000 compounds, 1% hits;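 also: calls also rest on retests at 20 µM and on dose response follow-up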
# eIF4H inh: inhibitors of RNA binding by human eIF4H | 290,000 compounds, 0.94% hits | Q15056 | eIF4H fluorescence polarization binding assay | inhibition, % at 35 µM;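 also: calls also rest on retests at 20 µM and on dose response follow-up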
# PHOSPHO1 inh: blocks human PHOSPHO1 phosphatase activity; Q8TCT1; recombinant PHOSPHO1, absorbance phosphatase assay; inhibition, % at 13.3 µM; 290,000 compounds, 1.1% hits; AID 1565; in the data active = inhibition above about 60%
# PABP1 MLLE inh: blocks PAM2 peptide binding to the PABP1 MLLE domain; 360,000 compounds, 0.36% hits; inhibition, % at 20 µM; P11940; GST-MLLE / FITC-PAM2 fluorescence polarization; in the data active = inhibition above about 35%, passing the limit was not always enough;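 also: plate controls were DMSO wells with GST-MLLE for no effect and wells lacking GST-MLLE protein for full effect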
# AI-2 QS modul: modulates the Vibrio harveyi AI-2 quorum sensing system; Vibrio harveyi JMH597 AI-2 luminescence/OD600 ratio, 9 h; stronger effect = lower value; strain lacks LuxN and CqsS sensors; 0 = neutral-control median; activity change, % at 7.5 µM; 300,000 compounds, 0.4% hits; AID 2094; in the data active = activity change below about -75%, passing the limit was not always enough; inconclusive = no clear call, values can overlap the other calls;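 also: luminescence divided by OD600 gain over 9 h not by final OD600 alone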
# Numbers without * were called inactive; i = inactive; ? = inconclusive; · = no result given; + = active, no number. Unless noted, no rule for the calls is given here.
SMILES,ABCB6 inh MLPCN,PABP polyA inh,eIF4H inh,PHOSPHO1 inh,PABP1 MLLE inh,AI-2 QS modul
O=C(NCc1ccccc1)c1nc(S(=O)(=O)Cc2ccccc2)ncc1Cl,102,i,-5,12,21,-53
CCCN1C[C@H](CSC)C[C@@H]2c3cccc4[nH]cc(c34)C[C@H]21,93,+,100*,-1,20,13
CCO[C@@H]1OC(C(=O)O)=C[C@H](C)[C@H]1CCCO,105,+,34,35,-6,2
O=C(CN1C(=O)c2cccc3cccc1c23)Nc1ccc(S(=O)(=O)N2CCOCC2)cc1,85,i,-7,-9,5,-96*
Cc1nnc(SCC(=O)NNC(=O)c2ccccc2)n1Cc1ccccc1,97,·,·,·,-6,·
C=CCn1c(C)cc(C(=O)COc2ccc(C)nc2[N+](=O)[O-])c1C,101,i,?,6,-3,7
Cc1nc2sc(C(=O)c3ccccc3)c(N)c2c(C)c1C,96,i,2,18,2,27
CC(C(=O)NC1CCCC1)N1CCN(Cc2ccccc2)CC1 (stereo not given),93,i,9,20,-11,6
CC(C)(C)c1ccc(C(=O)N2CCC2(C)C(=O)Nc2ccc3nc[nH]c3c2)cc1 (stereo not given),96,·,·,·,-26,·
CCN1/C(=C\C(C)=O)Sc2ccc(OC)cc21,101,i,-11,61*,-125,26
C#CCNC(=O)C[C@@H]1C[C@@]2(C(=O)OC)CCCCC=C2N(Cc2ccc(Cl)cc2Cl)C1=O,95,·,·,·,·,·
CCOC(=O)Cc1csc(NC(=O)c2sc3nc4ccc(C)cc4cc3c2N)n1,129,i,2,32,-13,-4
O=C(CSc1ccccc1)Nc1nnc(COc2ccc(Cl)cc2)s1,98,i,15,78*,17,16
O=C1CC(Sc2nnc(-c3ccccc3O)o2)C(=O)N1c1ccccc1 (stereo not given),99,i,4,95*,-13,30
Cc1cc2c(N)cccc2nn1,93,+,96*,-31,14,0
CC(C(=O)O)N1C(=O)/C(=C/C=C/c2ccco2)SC1=S (stereo not given),98,+,89*,28,16,-7
O=C(O)c1ccc(N/N=C/c2c(F)cccc2Cl)cc1,101,i,4,40,-18,-79*
CC(=C\c1ccccc1)/C=C1/SC(=S)N(CCCC(=O)O)C1=O,106,i,6,39,14,69
CC1(OC(=O)c2ccc(Cl)nc2)C(=O)C=C2C=C3CCCN3C=C2C1=O (stereo not given),100,+,101*,-31,-3,·
CCC(CC)C(=O)N(C)c1c(C)nc2c(OCc3ccc(Cl)cc3)cccn12,99,·,·,·,5,·
CC(N)C(=O)NC(C(=O)NC(C)C(=O)Nc1cccc2ccccc12)C(C)C (stereo not given),110,·,·,·,-12,·
O=C(NCc1ccncc1)[C@@H]1CCCN1C(=O)[C@H]1CCCN1,102,·,·,·,·,·
O=C(CSc1ccc(-c2cccnc2)nn1)c1ccc([N+](=O)[O-])cc1,92,i,1,-23,45*,55
C/C(=N\NC(=O)c1ccc(NS(=O)(=O)c2cccs2)cc1)c1cccs1,95,+,+,13,-3,6
C=CCSC1=C(C#N)C(c2ccccc2OCC)C(C#N)C(=O)N1 (stereo not given),98,i,1,89*,41*,12
Cc1cccc(C)c1NC(=O)C/C(N)=N/O,90,i,-3,-21,10,9
Cc1csc(Nc2ccccc2C(F)(F)F)n1,104,i,2,-13,2,25
Cc1nc2ccc(C(=O)N(C)Cc3ccco3)cn2c1N(C)C(=O)CCc1ccccc1,93,·,·,·,-2,·
CC1CCN(C(=O)CSc2nnc(-c3ccc(S(=O)(=O)N4CCOCC4)cc3)n2C)CC1,94,+,53*,-8,-7,4
Cc1ccc(CN2CCNC(=O)C2CC(=O)NC2CCCCCC2)cc1 (stereo not given),106,i,-1,43,3,-10
